Assay [1] addresses Thyrotropin-releasing hormone receptor (Homo sapiens) (UniProt P34981). The experiment in a line: qHTS assay to identify small molecule agonists of the thyrotropin-releasing hormone receptor (TRHR) signaling pathway (AID 1346891; calls by dose curve;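 also: HEK293 cells expressing TRHR with calcium dye readout; series mostly up to about 58 µM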). The method in brief:
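Agonist-mode calcium mobilisation screen: TRHR-transfected HEK293 cells cultured overnight (18 h), dye-loaded for 2 h at 37 °C, exposed to compounds, and monitored by fluorescence for 3 min.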

Assay [2] in a line: Human pregnane X receptor (PXR) small molecule agonists, qHTS cell viability counter screen (AID 1346977). Also: nearly all actives have a fitted effect of over 50% in size. Also: potency is read from the fitted curve at half-maximal effect. The method, boiled down:
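Measures live-cell protease fluorescence (CellTiter-Fluor) in PXR-Luc HepG2 cells treated 24hr with compounds at 37C. Cells had 5hr to attach before pin transfer of DMSO solutions.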
On the technique in general: In qHTS, concentration-response curves come from the screen itself.

Assay [3] is described as follows: Caspase-3/7 induction in HepG2 cells by small molecules, qHTS assay (AID 1346978). Also: nearly all actives have a fitted effect of over 15% in size. The method in brief: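 Caspase-3/7 induction was measured by Caspase-Glo 3/7 luminescence (30 min, room temperature) after a 17 hr compound exposure of wild-type HepG2 cells seeded at 2,000 per well and pre-incubated 5 hr.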
A short description of assay [4]: Caspase-3/7 induction in CHO-K1 cells by small molecules, qHTS cell viability counter screen (AID 1346979). Also: nearly all actives have a fitted effect of over 35% in size. The method in brief:
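In the same wells as the caspase read, viability of compound-treated wild-type CHO-K1 cells was assessed using CellTiter-Fluor, added after 16hr at 37C and measured by fluorescence following 1hr further incubation.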

Assay [5] can be described thus: Caspase-3/7 induction in CHO-K1 cells by small molecules, qHTS assay (AID 1346980). Also: nearly all actives have a fitted effect of over 15% in size. The method in brief: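 Luminescent Caspase-Glo 3/7 read (30min, room temperature) quantified apoptosis induction. Cells were wild-type CHO-K1, treated with compound for 17hr at 37 C and 5% CO2.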
A short description of assay [6]: Caspase-3/7 induction in HepG2 cells by small molecules, qHTS cell viability counter screen (AID 1346981). Also: series mostly up to about 92 µM; nearly all actives have a fitted effect of over 30% in size. The method, boiled down:
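In this quantitative HTS counter screen, compounds delivered in DMSO were left on unmodified HepG2 cells for 16 hr at 37 C. Viability was then determined fluorometrically with CellTiter-Fluor, in parallel with caspase-3/7 induction in the same wells.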

For assay [7], the target named is Nuclear receptor subfamily 1 group I member 2 (Homo sapiens) (UniProt O75469). In words: Human pregnane X receptor (PXR) small molecule agonists, qHTS assay (AID 1346982). Also: nearly all actives have a fitted effect of over 35% in size. Also: potency is read from the fitted curve at half-maximal effect. The method in brief:
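Reporter HepG2 cells expressing PXR-Luc are cultured in charcoal-stripped FBS (5%), treated with compounds for 24 hr at 37 C, and assayed by ONE-Glo luminescence after 30 min at room temperature.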

Assay [8] concerns the target Nuclear receptor subfamily 1 group I member 2 (Rattus norvegicus) (UniProt Q9R1A7). In words: Rat pregnane X receptor (rPXR) activation by small molecules, qHTS assay (AID 1346983). Also: nearly all actives have a fitted effect of over 20% in size. The conditions noted are these: rPXR luciferase reporter cells, One-Glo luminescence, 24 h; max activation: stronger effect = higher value. The method in brief:
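Luminescent readout (One-Glo luciferase, 30 min room temperature) followed 24 hr compound treatment at 37 C of rPXR cells plated 2,000 per well and preincubated 5hr; qHTS format with compounds delivered in DMSO.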

The target in assay [9] is Nuclear receptor subfamily 1 group I member 2 (Homo sapiens) (UniProt O75469). The experiment in a line: Human pregnane X receptor (PXR) activation by small molecules, qHTS assay (AID 1346985). Also: nearly all actives have a fitted effect of over 40% in size. The method in brief:
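DPX-2 cells (HepG2 co-transfected with a PXR response element and a CYP3A4-promoter luciferase construct) were seeded at 2,000 per well, rested 5 hr at 37C, then exposed to DMSO-dissolved compounds for 24 hr. Activation was read as luciferase luminescence.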

The target of assay [10] is Cytochrome P450 2D6 (Homo sapiens) (UniProt P10635). The experiment in a line: Cytochrome P450 Family 2 Subfamily D Member 6 (CYP2D6) small molecule antagonists: luciferase reporter qHTS assay (AID 1671196). Also: nearly all actives have a fitted effect of over 50% in size. Also: potency is read from the fitted curve at half-maximal effect. The method in brief:
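Test chemicals meet CYP2D6 plus proluciferin substrate (10 min, RT); NADPH regenerating solution then drives turnover for 1 h. Detection reagent halts the reaction; luminescence measured after 20 min.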
A general note: Reporter assays use an easily measured gene product as a stand-in for the process of interest.

Assay [11] concerns the target Cytochrome P450 2C19 (Homo sapiens) (UniProt P33261). The experiment in a line: Cytochrome P450 Family 2 Subfamily C Member 19 (CYP2C19) small molecule antagonists: luciferase reporter qHTS assay (AID 1671197). Also: nearly all actives have a fitted effect of over 65% in size. Also: potency is read from the fitted curve at half-maximal effect. The method in brief:
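CYP2C19 P450-Glo, 1536-well qHTS. Cpd + enzyme/proluciferin substrate 10 min RT; + NADPH regen, 37C 1 h; stop with luciferin detection reagent, 20 min RT, luminescence (RLU). Pos ctrl ketoconazole.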

For assay [12], the target named is Cytochrome P450 2C9 (Homo sapiens) (UniProt P11712). In words: Cytochrome P450 Family 2 Subfamily C Member 9 (CYP2C9) small molecule antagonists: luciferase reporter qHTS assay (AID 1671198). Also: nearly all actives have a fitted effect of over 50% in size. Also: potency is read from the fitted curve at half-maximal effect. The method in brief:
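Enzyme-substrate mix preincubated with compound 10 min at room temperature; reaction started with NADPH regeneration solution, 1 h 37C. Luminescent luciferin product read after 20 min detection reagent.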

For assay [13], the target named is Cytochrome P450 1A2 (Homo sapiens) (UniProt P05177). The experiment in a line: Cytochrome P450 Family 1 Subfamily A Member 2 (CYP1A2) small molecule antagonists: luciferase reporter qHTS assay (AID 1671199). Also: nearly all actives have a fitted effect of over 50% in size. Also: potency is read from the fitted curve at half-maximal effect. The method in brief:
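Steps: enzyme-substrate mix dispensed; test compounds and furafylline control pinned in; 10 min room temperature; NADPH regeneration solution added, 1 h; reaction stopped with luciferin detection reagent; luminescence read after 20 min.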

Assay [14] has as its target Voltage-gated inwardly rectifying potassium channel KCNH2 (Homo sapiens) (UniProt Q12809). The experiment in a line: Human Ether-a-go-go-Related Gene (hERG) channel small molecule antagonists: fluorescence cell-based qHTS assay (AID 1671200). The method, boiled down:
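Quantitative HTS in hERG-U2OS cells: thallium entry through the channel reports activity, read as continuous 480/540 nm fluorescence over 2 min after stimulus addition.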
(In general: hERG is a cardiac potassium channel; its block is linked to QT prolongation.)

Assay [15] has as its target Cytochrome P450 3A4 (Homo sapiens) (UniProt P08684). The experiment in a line: Cytochrome P450 Family 3 Subfamily A Member 4 (CYP3A4) small molecule antagonists: luciferase reporter qHTS assay (AID 1671201). Also: nearly all actives have a fitted effect of over 50% in size. Also: potency is read from the fitted curve at half-maximal effect. The method, boiled down: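 Inhibition of CYP3A4 is measured as loss of light: the enzyme converts a proluciferin substrate to luciferin, detected luminescently. Reaction ran 1 h at room temperature with NADPH regeneration after a 10 min compound preincubation.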

Structures are written as SMILES. Unmarked numbers belong to inactive results. Records with an inconclusive call do not appear. Activity calls are given as the source filed them. Unless noted, calls follow the shape of the dose curve; as a rule, active = well fitted curve in the direction sought with a large enough effect in the repeat runs; inconclusive = weak or mixed curves; inactive = no such curve, though single readings can be large; an effect the other way counts as inactive or inconclusive.
% is scaled to controls: 0 for no effect and ±100 for the full control effect.

Chain of Cytochrome P450 2C19 (Homo sapiens) (P33261 whole entry, looked up): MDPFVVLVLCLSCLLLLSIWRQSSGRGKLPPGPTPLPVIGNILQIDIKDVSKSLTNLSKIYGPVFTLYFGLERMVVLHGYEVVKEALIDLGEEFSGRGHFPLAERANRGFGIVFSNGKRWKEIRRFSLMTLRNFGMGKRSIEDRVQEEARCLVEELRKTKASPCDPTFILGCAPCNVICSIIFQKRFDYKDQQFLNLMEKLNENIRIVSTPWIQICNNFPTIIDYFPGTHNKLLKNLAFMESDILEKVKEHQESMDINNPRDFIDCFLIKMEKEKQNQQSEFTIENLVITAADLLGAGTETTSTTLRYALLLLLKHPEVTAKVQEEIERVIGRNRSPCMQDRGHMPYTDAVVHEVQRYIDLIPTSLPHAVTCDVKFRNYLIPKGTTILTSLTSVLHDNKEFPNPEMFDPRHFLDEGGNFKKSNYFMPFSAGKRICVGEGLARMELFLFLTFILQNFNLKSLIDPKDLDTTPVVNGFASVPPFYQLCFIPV
Chain of Cytochrome P450 2D6 (Homo sapiens) (P10635 whole entry, looked up): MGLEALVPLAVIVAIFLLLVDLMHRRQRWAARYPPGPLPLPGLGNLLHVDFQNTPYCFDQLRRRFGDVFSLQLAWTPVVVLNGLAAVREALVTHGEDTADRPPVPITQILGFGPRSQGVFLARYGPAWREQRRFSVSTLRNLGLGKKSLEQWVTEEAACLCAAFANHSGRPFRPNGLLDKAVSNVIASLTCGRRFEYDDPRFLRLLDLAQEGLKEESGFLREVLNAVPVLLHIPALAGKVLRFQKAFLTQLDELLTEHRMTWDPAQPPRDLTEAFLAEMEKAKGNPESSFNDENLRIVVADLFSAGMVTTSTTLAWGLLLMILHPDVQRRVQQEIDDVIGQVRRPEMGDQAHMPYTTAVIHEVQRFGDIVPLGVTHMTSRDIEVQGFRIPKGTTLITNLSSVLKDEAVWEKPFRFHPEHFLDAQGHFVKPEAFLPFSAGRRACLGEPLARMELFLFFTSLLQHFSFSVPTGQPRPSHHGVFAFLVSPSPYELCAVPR
Chain of Thyrotropin-releasing hormone receptor (Homo sapiens) (P34981 whole entry, looked up): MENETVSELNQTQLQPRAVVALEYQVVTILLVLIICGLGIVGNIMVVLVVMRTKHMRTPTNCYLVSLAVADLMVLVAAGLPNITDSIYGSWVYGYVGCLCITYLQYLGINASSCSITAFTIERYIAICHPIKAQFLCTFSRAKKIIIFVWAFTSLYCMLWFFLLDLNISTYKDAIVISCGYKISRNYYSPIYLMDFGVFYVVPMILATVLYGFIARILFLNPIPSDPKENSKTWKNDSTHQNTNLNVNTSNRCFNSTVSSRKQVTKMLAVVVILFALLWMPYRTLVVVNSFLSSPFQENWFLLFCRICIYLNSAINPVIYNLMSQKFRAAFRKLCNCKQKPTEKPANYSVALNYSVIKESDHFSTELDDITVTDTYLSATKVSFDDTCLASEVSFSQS
Chain of Cytochrome P450 2C9 (Homo sapiens) (P11712 whole entry, looked up): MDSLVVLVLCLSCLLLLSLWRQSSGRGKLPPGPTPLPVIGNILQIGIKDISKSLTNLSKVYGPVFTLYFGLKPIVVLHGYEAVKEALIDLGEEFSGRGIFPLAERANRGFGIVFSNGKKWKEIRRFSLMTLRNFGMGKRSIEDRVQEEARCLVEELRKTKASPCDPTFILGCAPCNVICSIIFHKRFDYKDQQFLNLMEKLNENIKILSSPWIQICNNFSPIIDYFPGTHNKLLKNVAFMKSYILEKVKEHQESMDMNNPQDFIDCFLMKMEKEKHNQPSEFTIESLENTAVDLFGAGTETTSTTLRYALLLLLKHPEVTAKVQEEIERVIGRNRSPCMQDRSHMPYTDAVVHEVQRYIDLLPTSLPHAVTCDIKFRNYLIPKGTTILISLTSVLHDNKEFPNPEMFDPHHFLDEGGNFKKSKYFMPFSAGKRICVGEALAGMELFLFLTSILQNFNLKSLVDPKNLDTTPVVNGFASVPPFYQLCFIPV
Chain of Voltage-gated inwardly rectifying potassium channel KCNH2 (Homo sapiens) (Q12809 whole entry, looked up): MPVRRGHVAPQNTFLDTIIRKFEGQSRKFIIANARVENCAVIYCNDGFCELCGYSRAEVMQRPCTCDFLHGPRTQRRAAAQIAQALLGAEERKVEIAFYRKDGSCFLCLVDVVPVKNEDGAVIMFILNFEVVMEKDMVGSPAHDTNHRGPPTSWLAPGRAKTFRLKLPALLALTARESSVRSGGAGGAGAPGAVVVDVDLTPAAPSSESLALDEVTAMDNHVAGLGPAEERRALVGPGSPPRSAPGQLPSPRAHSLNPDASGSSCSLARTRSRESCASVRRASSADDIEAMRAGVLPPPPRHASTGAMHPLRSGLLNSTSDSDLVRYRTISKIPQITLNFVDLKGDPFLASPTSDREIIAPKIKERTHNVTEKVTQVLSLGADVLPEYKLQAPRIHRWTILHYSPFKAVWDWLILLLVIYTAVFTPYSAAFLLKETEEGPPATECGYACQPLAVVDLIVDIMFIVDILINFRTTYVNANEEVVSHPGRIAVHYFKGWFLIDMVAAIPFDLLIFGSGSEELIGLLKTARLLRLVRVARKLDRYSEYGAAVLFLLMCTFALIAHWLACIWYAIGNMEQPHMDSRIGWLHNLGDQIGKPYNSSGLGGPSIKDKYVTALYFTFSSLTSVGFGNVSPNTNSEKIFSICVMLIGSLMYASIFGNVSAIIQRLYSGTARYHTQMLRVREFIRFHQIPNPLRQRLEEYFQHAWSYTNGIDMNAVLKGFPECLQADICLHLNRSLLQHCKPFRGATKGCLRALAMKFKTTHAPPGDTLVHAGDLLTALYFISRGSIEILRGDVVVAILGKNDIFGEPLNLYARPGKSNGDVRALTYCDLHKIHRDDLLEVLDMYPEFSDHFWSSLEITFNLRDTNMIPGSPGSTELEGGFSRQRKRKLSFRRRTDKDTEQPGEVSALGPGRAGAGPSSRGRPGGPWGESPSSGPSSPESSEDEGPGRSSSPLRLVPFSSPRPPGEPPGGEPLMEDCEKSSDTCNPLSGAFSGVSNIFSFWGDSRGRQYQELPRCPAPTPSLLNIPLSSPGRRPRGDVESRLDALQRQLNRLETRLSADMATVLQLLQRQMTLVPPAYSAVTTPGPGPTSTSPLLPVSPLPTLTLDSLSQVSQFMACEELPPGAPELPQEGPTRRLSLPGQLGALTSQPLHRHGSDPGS
Chain of Cytochrome P450 3A4 (Homo sapiens) (P08684 whole entry, looked up): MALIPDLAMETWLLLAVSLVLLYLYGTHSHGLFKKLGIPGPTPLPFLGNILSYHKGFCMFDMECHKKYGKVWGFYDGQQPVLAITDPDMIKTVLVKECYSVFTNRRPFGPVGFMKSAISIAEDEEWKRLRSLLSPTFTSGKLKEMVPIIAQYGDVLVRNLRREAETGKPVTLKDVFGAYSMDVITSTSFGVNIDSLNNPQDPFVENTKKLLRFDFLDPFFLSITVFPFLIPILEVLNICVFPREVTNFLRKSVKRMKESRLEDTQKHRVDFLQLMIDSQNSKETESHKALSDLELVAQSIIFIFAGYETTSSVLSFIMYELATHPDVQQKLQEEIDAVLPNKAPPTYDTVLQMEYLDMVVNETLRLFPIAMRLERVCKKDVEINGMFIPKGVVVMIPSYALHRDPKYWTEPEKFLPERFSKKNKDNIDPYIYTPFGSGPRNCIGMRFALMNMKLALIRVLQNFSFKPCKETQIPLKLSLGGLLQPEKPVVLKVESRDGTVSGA
Chain of Nuclear receptor subfamily 1 group I member 2 (Homo sapiens) (O75469 whole entry, looked up): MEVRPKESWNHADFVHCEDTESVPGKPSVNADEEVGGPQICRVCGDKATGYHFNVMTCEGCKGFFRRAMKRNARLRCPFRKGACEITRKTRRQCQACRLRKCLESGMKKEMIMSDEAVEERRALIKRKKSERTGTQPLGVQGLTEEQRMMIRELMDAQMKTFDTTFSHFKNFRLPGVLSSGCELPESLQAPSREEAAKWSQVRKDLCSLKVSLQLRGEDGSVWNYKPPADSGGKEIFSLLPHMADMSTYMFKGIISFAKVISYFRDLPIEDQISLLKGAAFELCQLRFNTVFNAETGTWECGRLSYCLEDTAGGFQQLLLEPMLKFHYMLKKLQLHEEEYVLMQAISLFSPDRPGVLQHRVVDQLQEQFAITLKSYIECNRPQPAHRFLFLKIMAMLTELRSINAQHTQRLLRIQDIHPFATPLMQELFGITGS
Chain of Cytochrome P450 1A2 (Homo sapiens) (P05177 whole entry, looked up): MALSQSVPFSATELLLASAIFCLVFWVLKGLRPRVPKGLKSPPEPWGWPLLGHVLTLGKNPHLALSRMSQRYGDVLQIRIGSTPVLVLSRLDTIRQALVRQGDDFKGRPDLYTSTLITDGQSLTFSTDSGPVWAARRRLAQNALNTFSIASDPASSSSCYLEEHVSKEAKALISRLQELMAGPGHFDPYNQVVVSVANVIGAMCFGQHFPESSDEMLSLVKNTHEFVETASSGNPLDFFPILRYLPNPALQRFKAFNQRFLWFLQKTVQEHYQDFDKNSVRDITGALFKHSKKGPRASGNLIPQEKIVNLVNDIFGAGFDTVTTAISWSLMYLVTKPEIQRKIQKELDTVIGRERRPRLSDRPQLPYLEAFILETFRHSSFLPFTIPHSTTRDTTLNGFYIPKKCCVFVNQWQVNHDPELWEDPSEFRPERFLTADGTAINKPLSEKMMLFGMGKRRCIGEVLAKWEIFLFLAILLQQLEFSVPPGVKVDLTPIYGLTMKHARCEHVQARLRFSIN
Chain of Nuclear receptor subfamily 1 group I member 2 (Rattus norvegicus) (Q9R1A7 whole entry, looked up): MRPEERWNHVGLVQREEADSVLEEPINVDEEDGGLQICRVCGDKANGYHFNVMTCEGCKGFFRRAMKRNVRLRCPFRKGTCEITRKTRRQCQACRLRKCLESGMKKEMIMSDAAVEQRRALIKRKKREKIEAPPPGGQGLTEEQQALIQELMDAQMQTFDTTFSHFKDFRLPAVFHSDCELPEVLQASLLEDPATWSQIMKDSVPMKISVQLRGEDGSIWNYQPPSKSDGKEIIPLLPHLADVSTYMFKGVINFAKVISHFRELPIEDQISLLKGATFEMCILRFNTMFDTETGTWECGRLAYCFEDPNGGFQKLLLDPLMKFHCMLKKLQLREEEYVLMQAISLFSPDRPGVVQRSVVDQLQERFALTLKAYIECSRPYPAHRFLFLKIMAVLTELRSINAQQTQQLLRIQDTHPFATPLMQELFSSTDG

For `CS(=O)(=O)c1ccc([C@@H](C[C@H]2CCC(=O)C2)C(=O)Nc2cnccn2)cc1Cl`, the call in [1] and in assay [5] was inactive. Moreover, the Potency entry in assay [2], in assay [3], in [4], in [6] and in [7] was “inactive” throughout.

Consider `COc1cc(NC(C)CCCN)c2ncccc2c1` (centres undefined), for which the compound was called inactive in assay [1] and in [5]. In addition, in assay [2], the Potency was 29.8 µM (active). Also, the Potency result in assay [3], in [4], in assay [6], in [7] and in assay [9] was “inactive” throughout. Besides, the max activation in assay [8] is -6.86%.

On to `C/C(C=O)=C\c1ccccc1`, for which the call in [1] and in assay [5] was inactive. The Potency result in [2], in assay [3], in assay [4], in [6], in assay [10] and in assay [11] was “inactive” throughout. The Potency entry in assay [12], in assay [13], in [14] and in assay [15] was “inactive” in each case. In addition, the Potency in [7] is 30 µM (active).

Regarding `O=C(NS(=O)(=O)/C=C/c1ccccc1)c1ccc(F)cc1Cl`, the compound was classed as inactive in [1] and in [5]. The Potency entry in assay [2], in assay [3], in [4], in assay [6], in assay [10] and in [11] was “inactive” each time. The Potency result in [13], in assay [14] and in assay [15] was “inactive” throughout. Moreover, the Potency in [7] was 19.3 µM (active); in [12], 10 µM (active).

On to `CCC(C)(C)C(=O)O`, for which the compound was called inactive in assay [1] and in assay [5]. Besides, the Potency result in [2], in assay [3], in assay [4], in assay [6], in assay [7] and in assay [10] was “inactive” in each case. For the same compound, the Potency result in assay [11], in assay [12], in [13], in assay [14] and in [15] was “inactive” in each case.

Regarding `CCCCCCCCCCCSCC(=O)O`, the result in assay [1] and in assay [5] was inactive. Also, the Potency result in assay [2], in [3], in [4], in [6], in [7] and in assay [13] was “inactive” each time. Besides, the Potency entry in [14] is “inactive”. Also, the figures for the Potency in assay [10] and in [12] were 31.7 µM (active) and 71 µM (active), respectively.

For `CC(=O)c1ccc[nH]1`, the compound was classed as inactive in assay [1] and in assay [5]. The Potency result in assay [2], in assay [3], in assay [4], in assay [6], in assay [7] and in assay [10] was “inactive” in each case. For the same compound, the Potency result in assay [11], in assay [12], in assay [14] and in [15] was “inactive” each time.

On to `C1=CCC2CC=CC2C1` (centres undefined), for which the outcome in assay [1] and in [5] was inactive. Besides, the Potency result in [2], in [3], in [4], in assay [6], in assay [10] and in assay [12] was “inactive” in each case. Besides, the Potency entry in assay [14] was “inactive”. For the same compound, the Potency in [7] is 54.4 µM (active); in assay [11], 70.9 µM (active).

Take `CCCCCCCC/C=C/C(=O)O`: the outcome in assay [1] and in assay [5] was inactive. Besides, the Potency entry in assay [2], in assay [3], in assay [4], in assay [6], in [7] and in assay [10] was “inactive” in each case. Also, the Potency result in [11], in [12], in [14] and in [15] was “inactive” in each case.

As to `c1ccc(CCCc2ccncc2)cc1`, the result in assay [1] and in assay [5] was inactive. The Potency entry in [2], in [3], in assay [4], in [6] and in assay [14] was “inactive” in each case. The Potency in assay [7] is 30.6 µM (active); in assay [10] it was 4.48 µM (active); in [11] it was 0.633 µM (active); in assay [12] it was 2 µM (active); in [13], 1.42 µM (active); in assay [15] it was 0.448 µM (active).

(Values after PubChem BioAssay (Tox21).)
